Assay results: PubChem BioAssay AID588343 (Broad Institute, 2011)
Out of some 1,200 compounds screened, about 650 (54%) were called active. About 5% were inconclusive and are not listed.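 The calls were made as follows: active = signal-lowering curve whose fitted half-maximal concentration is at or below ten times the top valid dose tested; inconclusive = flat curve with 30 to 70% inhibition, or poor fit; inactive = signal increase, flat within 30%, or potency beyond limit.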 So high a share suggests a set chosen from earlier hits. A selection follows. Potency and affinity values are given separately.

experiment: EBV LMP1 TES2 canonical NF-kB signalling blockers – cell-based, HEK293, luciferase, cherry-pick, dose response (AID 588343); details: HEK293 LMP1 TES2 NF-kB luciferase reporter, 16 h; series mostly up to 35 µM; activity change, negative = inhibition: at the top concentration;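 also: 0% = median of neutral control wells and -100% = MG132 positive control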

Activity change, negative = inhibition, inactive:
COc1ccc(NC(=O)C2CCCN(S(=O)(=O)c3cccc4nonc34)C2)c(OC)c1 (stereo not drawn) -11.2%
Cc1ccc(C)c(N2CCN(S(=O)(=O)c3ccc4c(c3)CCN4C(=O)CCC(=O)O)CC2)c1 -3.45%
O=C(N1CCOCC1)N1CCN(S(=O)(=O)c2ccc(Cl)cc2)C1 -7.57%
COc1ccc(/C=N/N=C/c2ccc(OC)c(OC)c2)cc1OC 9.12%
COc1ccc(/C=C\C(=O)NCc2ccc3c(c2)cc(C)n3C)cc1OC -4.59%
Cc1cc(C)c(S(=O)(=O)Nc2nnc(CC(C)C)s2)c(C)c1 6.39%
CC1(C)CC(NS(=O)(=O)c2ccc(F)cc2)CC(C)(C)N1 -4.19%
O=C(Nc1ccncc1)OCc1ccccc1 -5.3%
CN(C)CC(C)(C)CNS(=O)(=O)c1ccc(OC(F)(F)F)cc1 4.61%
COc1ccc(C(=O)N2CC(=O)Nc3ccccc32)cc1S(=O)(=O)N1CCCC1 15.1%
COc1ccc(NC(=O)COC(=O)/C=C/c2ccc(OC)c(S(=O)(=O)N3CCOCC3)c2)cc1 -2.68%
O=C(O)[C@@H]1[C@H]2C[C@H]3c4[nH]c5ccccc5c4CCN3C[C@@H]2CC[C@@H]1O -1.94%
CC(C)(C)C(=O)Nc1nnc(SCC(=O)Nc2ccc3c(c2)OCO3)s1 -4.9%
CCc1ccccc1N(CC(=O)NCc1ccco1)C(=O)c1snc(C(N)=O)c1N 0.513%
COc1ccc(-n2c(SCC(=O)Nc3ccc4c(c3)OCO4)nc3c(c2=O)SCC3)cc1 -8.49%
COC(=O)c1ccc(CSc2nc3c(c(=O)n2-c2ccc(C)cc2)SCC3)o1 21.4%
Cc1cccc(C)c1NC(=O)CN(C)C(=O)c1ccc(-c2cccc(C(F)(F)F)c2)o1 -0.08%
O=C(CN1CCN(S(=O)(=O)c2ccc(F)cc2)CC1)Nc1cccc(C(F)(F)F)c1 40.9%
O=C(Cn1ccc(C(F)(F)F)n1)Nc1cccc(S(=O)(=O)N2CCCCC2)c1 6.67%
O=C(NCCc1cn2ccccc2n1)C1CCCCC1 -4.95%
NC(=O)N/N=C/c1ccc(N2CCOCC2)s1 -23.2%
Cc1ccc(-n2ccc(=O)c(C(=O)Nc3ccc(S(=O)(=O)N4CCOCC4)cc3)n2)cc1 -5.67%
Cc1ccc(CNC(=O)C(=O)NCC2OCCN2S(=O)(=O)c2ccc(Cl)cc2)cc1 (stereo not drawn) -9.64%
CN(C)CCCC1(c2ccc(F)cc2)OCc2cc(C#N)ccc21 (stereo not drawn) -2.99%
CC(=O)O[C@]1(C(C)=O)CC[C@H]2[C@@H]3C=C(C)C4=CC(=O)CC[C@@H]4[C@H]3CC[C@@]21C 13.3%
CC(C)Oc1ccc(C2CC(=O)NC2=O)cc1 (stereo not drawn) -6.47%
COc1ccc(/C(CC2OC(=O)c3ccccc32)=N\NC(N)=O)cc1 (stereo not drawn) 11.8%
COc1cc(NC(=S)N2CCN(CCO)CC2)cc(OC)c1 -1.75%
Cc1ccc(/C=N/NC(=O)c2cc(-c3ccccc3)nc3ccccc23)o1 -0.376%
COC(=O)c1[nH]c2cccc(C)c2c1NC(=O)CN1CCCc2ccccc21 -10.2%
CCCCOc1ccc2c(c1)/C(=C(\C(Cl)=C(Cl)Cl)[N+](=O)[O-])N2 -10.4%
COCCNC(=O)C(=O)NCC1OCCN1C(=O)c1ccc(Cl)cc1 (stereo not drawn) -6.53%
COCCCn1cnnc1SCC(=O)Nc1ccc(S(=O)(=O)N2CCCC2)cc1 -5%
CNc1ccc(Br)cc(C(=O)/C=C/c2cccc(OC)c2)c1=O 7.05%
CN(CCNC(=O)C1CCN(S(=O)(=O)N2CCOCC2)CC1)CCc1ccccc1 5.33%
Cn1cccc1/C=N/n1c(-c2ccc(Cl)cc2Cl)n[nH]c1=S -16.1%
COc1ccc(CN2C(=O)c3cccnc3C2Nc2cc(Cl)ccc2OC)cc1 (stereo not drawn) 7.84%
O=C(COC(=O)c1cc2ccccc2cc1O)NCc1ccccc1 2.44%
COc1ccc(-c2nc(C)ncc2-c2ccccc2)c(O)c1 14%
Cc1ccc(NC(=O)NNS(=O)(=O)c2ccc(Br)cc2)cc1 -5.64%
O=C(Nc1ccccn1)NC1CCCCC1 25.1%
CC1CN(c2cc(=O)n(-c3ccccc3)c(=O)[nH]2)CC(C)O1 (stereo not drawn) 9.32%
Cc1ccc(-n2nc(C(=O)NCc3ccc(C)o3)c3c4ccccc4n(C)c3c2=O)cc1 1.78%
Nc1nc(N)nc(-c2cc(Cl)ccc2Cl)n1 1.16%
COc1ccccc1NC(=O)Cn1nnc(-c2ccccc2NS(=O)(=O)c2ccccc2)n1 13.3%
CC1CCCN(C(=O)COC(=O)c2n[nH]c3ccccc23)C1 (stereo not drawn) -9.33%
COc1ccc(S(=O)(=O)NCC(c2cccnc2)N2CCN(c3ccc(F)cc3)CC2)cc1C (stereo not drawn) -9.56%
COc1ccc(-c2[nH]ncc2/C=N\NS(=O)(=O)c2ccc(Cl)cc2)cc1 -21.3%
CC1(C)CC(=O)C(CC2=C(O)CC(C)(C)CC2=O)=C(O)C1 -2.16%
CSc1ccccc1OCc1cc(C(=O)N2CCC[C@H]2C(N)=O)no1 -1.13%
COc1ccccc1OCc1ccc(C(=O)c2ccccc2)cc1 12.8%
Cc1ccc(C(=O)NCC(=O)N(C)Cc2cccc(F)c2)s1 -9.68%
CCCC(=O)C1=C(O)C(C(=O)OC)C(C)(C)CC1=Nc1ccncc1 (stereo not drawn) 19.9%
CSc1ccccc1NC(=O)CN1CCCCC1C (stereo not drawn) 13.4%
CCSc1nnc(NC(=O)CCn2c(=O)oc3ccccc32)s1 4.22%
CCOc1cc(C(=O)OC(C)C(=O)Nc2ncc(Cl)cc2Cl)ccc1OCC(=O)N1CCOCC1 (stereo not drawn) 8.92%
O=C(CN1C(=O)c2ccccc2C1=O)NNC1=NS(=O)(=O)c2ccccc21 -3.6%
Cc1onc(-c2c(Cl)cccc2Cl)c1C(=O)N[C@@H]1C(=O)N2[C@@H]1SC(C)(C)[C@@H]2C(=O)O -8.5%
COc1ccccc1N1CCN(CCCNC(=O)C2CCCN(c3ncnc4c3nc3n4CCCCC3)C2)CC1 (stereo not drawn) 0.249%
C=CCN1CCN(C(CC(C)C)c2nnnn2CCOC)CC1 (stereo not drawn) -11.1%
Cn1c(CC(=O)Nc2ccc(F)cc2)nnc1SCC(=O)Nc1nncs1 10.7%
O=C(Cn1nc(C(F)(F)F)c2c1CCC2)NC1CCCCC1 -2.62%
O=C(CCCN1C(=O)[C@H]2CC=CC[C@H]2C1=O)NCc1nc(-c2ccc(Cl)cc2)no1 -18.8%
O=C(O)CCc1nc(-c2ccc(Cl)cc2)no1 4.11%
Cc1ccccc1NC(=O)CN1C(=O)S/C(=C\c2cccn2-c2cccc(C(=O)O)c2)C1=O -6.82%
COc1ccc(NC(=O)CCS(=O)(=O)c2ccc3c(c2)CCN3C(C)=O)cc1 -5.97%
COc1ccc(N2C(=O)C(=O)/C(=C(/O)c3ccc(C)cc3)C2c2cccnc2)cc1 (stereo not drawn) 15.4%
CC(=O)Nc1ccc(OCCCNC(=O)c2c(-c3ccccc3)noc2C)cc1 -11.5%
COC(=O)c1ccc(COc2ccccc2/C=C/C(=O)c2ccc(OCC(=O)O)cc2)cc1 28.1%
Cc1ccc(C)c(S(=O)(=O)N2CCN(CC(=O)N3CCc4ccccc4C3)CC2)c1 -3.25%
CCc1c(C)nc2cc(-c3ccc(OC)c(OC)c3)nn2c1NCC1CC1 -3.66%
NC(=O)C1(Nc2ccc([N+](=O)[O-])cc2)CCCC1 34.6%
O=C(C1CCCCC1)N1CCN(c2ncccn2)CC1 3.25%
CCCCCC(=O)N1CCN(c2ccc(C(C)=O)cc2F)CC1 -3.82%
CCN(CC)Cc1cc(Nc2ccnc3cc(Cl)ccc23)ccc1O 101%
O=C1CCC(C(=O)N2CCCCCC2)CN1CCc1ccc(Cl)cc1 (stereo not drawn) 16.5%
COc1ccc(OC)c2[nH]c(=O)c(CCNC(=O)c3ccc(S(=O)(=O)N(C)C)cc3)cc12 -1.61%
O=C(c1sc2cc([N+](=O)[O-])ccc2c1Cl)N1CCOCC1 -5.85%
COc1ccc(-c2cn3nc4c(nc3n2)CCCC4)cc1 16.5%
O=C(CCC(=O)NNC(=O)Nc1cccc(Cl)c1)NCc1ccccc1 5.6%
O=C(O)c1cccc(NC(=O)c2cn(-c3ccccc3)nc2-c2ccc(F)cc2)c1 -4.64%
CC(C)(C)c1cc(C(=O)NNC(=O)Nc2cccc(Cl)c2)n(Cc2ccccc2)n1 -29.9%
COc1cccc(CC(=O)NNC(=O)c2ccc3c(c2)OCO3)c1 28.4%
CC(CN1CCCCC1)OC(=O)c1ccc2c(c1)OCO2 (stereo not drawn) 11.2%
COC(=O)C1=C(C)N(CCCC(=O)O)C(=O)NC1c1cccc(Cl)c1Cl (stereo not drawn) 10.5%
CCc1nnc(NC(=O)c2ccc(S(=O)(=O)N3CCOCC3)cc2)s1 0.338%
Cn1cc(SCC(=O)NCC2CCCO2)c2ccccc21 (stereo not drawn) 2.79%
COc1ccc(CN(C(=O)c2nsc(Cl)c2Cl)C(C(=O)NC2CCCC2)c2ccc(C)cc2)cc1 (stereo not drawn) -2.71%
CN(Cc1ccc(F)cc1)C(=O)CN1CCN(S(=O)(=O)c2ccc3c(c2)OCCCO3)CC1 -8.59%
Cc1c(C=O)c2ccccn2c1C(=O)c1ccccc1Cl -10.8%
COc1cc(/C=N/NC(=O)c2cccc(S(=O)(=O)N3CCOCC3)c2)cc(OC)c1O 0.063%
CC(=O)c1ccccc1OCC(=O)Nc1cccc(S(=O)(=O)N2CCCC2)c1 27.2%
Cc1ccc(S(=O)(=O)N2CCCCC2)cc1NC(=O)CNc1ccccc1N1CCCC1=O 20%
Cc1ccc(-c2nnn(CC(=O)N(Cc3ccco3)C(C(=O)NC(C)(C)C)c3ccncc3)n2)o1 (stereo not drawn) 0.887%
CCOC(=O)Cc1csc(N/N=C\c2ccc(N(C)C)cc2)n1 -10.4%
COc1ccc(/C=N/NC(=O)COc2ccccc2-c2ccccc2)cc1 -5.95%
COc1ccccc1C(=O)NC(=O)CSc1nnc(N)s1 3.08%
Cc1ccc(N(Cc2cc3ccccc3[nH]c2=O)C(=O)c2ccco2)c(C)c1 7.13%
Cc1ccc(CN2C(=O)CCC2C(=O)NCCCN2CCC(C)CC2)cc1 (stereo not drawn) -7.63%
COc1ccc(N2CCN(CCNC(=O)CCCn3c(=O)[nH]c4cc(Cl)ccc4c3=O)CC2)cc1 5.67%
COc1ccc(-c2nc(CS(=O)CC(=O)NCc3ccc(Cl)cc3)c(C)o2)cc1 (stereo not drawn) 12.4%
CC1CC(C)CN(S(=O)(=O)c2ccc(NC(=O)CCN3C(=O)C4CC=CCC4C3=O)cc2)C1 (stereo not drawn) -5.72%
CC1(C)CN(Cc2ccccc2)C(=O)[C@H]1CC(=O)Nc1ccccc1 -7.78%
